High-throughput results (PubChem BioAssay)
Nrf2 activator – activators of Nrf2 (ARE) signaling; Potency, µM (titrated, usually from 46.1 µM), actives largely listed as activators; 410,000 compounds, 0.31% hits; AID 624171; AREc32 ARE-luciferase reporter (MCF7-derived line), luminescence, 24 h; note: nearly all actives have a fitted effect of over 65% in size
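Cells of the AREc32 ARE-luciferase line are plated in OPTI-MEM containing 5% FBS and left overnight at 37 deg C. Compounds are pinned in, incubation continues 24 hr, and firefly luciferase signal is then measured.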
BRCA1 expr up – increases BRCA1 expression. MCF7-BRCA1-FFLuc reporter, luminescence, 48 h; response scale: scaled: vehicle 0%, 10 µM genistein 100%. AID 624202. 380,000 compounds, 1.1% hits. Potency, µM (top dose mostly 46.1 µM), usual class: activators; note: nearly all actives have a fitted effect of over 80% in size
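Reporter cells (MCF7, BRCA1 promoter-firefly luciferase) received library compounds across a concentration series for 48 h. End-point luminescence was measured and concentration-effect curves derived after normalization.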
A549 tox – counter-screen for Nrf2 inhibitors: cytotoxicity in A549 cells; A549 ARE-Fluc cells, CellTiter-Fluor viability, 18-24 h; Potency, µM (titrated, usually from 46 µM), usual class: inhibitors; 390,000 compounds, 0.16% hits; AID 504648
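A549 ARE-Fluc cells in 5% FBS OPTI-MEM, 5000 cells/well, rested 2 h then exposed to compounds in concentration-response for 18-24 h at 37 °C. Viability by CellTiter-Fluor fluorescence (Ex 405/Em 525) after 30 min; luciferase luminescence (BugLite, 15 min, RT) read afterwards.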
Nrf2 inh – inhibitors of Nrf2 signaling. A549 ARE-Fluc reporter, luciferase luminescence, 18-24 h. Potency, µM (titrated, usually from 46 µM), actives largely listed as inhibitors. 360,000 compounds, 2.1% hits; note: nearly all actives have a fitted effect of over 60% in size
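A549 ARE_Fluc cells, 5000/well, 5% FBS OPTI-MEM; compounds in dose-response, 18-24 h at 37 °C/5% CO2; CellTiter-Fluor viability read (Ex 405/Em 525), then BugLite luciferase luminescence = Nrf2 activity.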
IL-2 act – IL-2 activation | IL-2 activation reporter assay, cell-based qHTS; stimulated with anti-CD3/CD4/CD28 beads; in transgenic mouse T cells | activation, % (series mostly up to about 46 µM) | 360,000 compounds, 0.065% hits | AID 652025; in the data active = activation above about 50%; inconclusive = mostly about 30% to 49%
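Quantitative HTS in unstimulated transgenic mouse T cells, with memory T cells as non-tolerant control and PMA/ionomycin as tolerance-bypass control. Compound pretreatment lasted 60 minutes before 18 h bead stimulation; EGFP/DsRed fluorescence read.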
p53 reactivation – re-activators of mutant p53. H1299 p53-A138V BP100-luciferase reporter, luminescence, 24 h. Potency, µM (top dose mostly 92.2 µM), actives largely listed as activators. 320,000 compounds, 0.063% hits. AID 504706; note: nearly all actives have a fitted effect of over 45% in size
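p53-null H1299 cells stably carrying temperature-sensitive p53-A138V and a BP100-luciferase reporter were pinned with compounds (4-point, 1:5 series) and held 24 hrs at 37 deg C. Luminescence was read 10 min after detection reagent.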
A number is an active result; i = inactive; ? = inconclusive; nt = not tested or not shown. Most compounds without a hit are left out; they make up all but 3.2% or so of the library. Unless noted, calls come from the whole dose curve; as a rule, active = well fitted curve in the direction sought with a large enough effect; inconclusive = small, poorly fitted or top-dose-only effect, or another doubt; inactive = no such curve, though single readings can be large; an effect the other way counts as inactive or inconclusive.

SMILES | Nrf2 activator | BRCA1 expr up | A549 tox | Nrf2 inh | IL-2 act | p53 reactivation
Cc1ccc(Nc2nc(N)nc(N)c2S(=O)(=O)c2ccccc2)cc1 | i | i | i | i | nt | nt
O=C(Cc1c(Cl)cccc1Cl)Nc1ccncc1 | i | i | i | i | i | i
O=C(/C=C/Nc1ccc(F)cc1F)c1ccco1 | 6.31µM | i | ? | ? | i | i
Cc1cc(C)c(Cn2c(C)c(CNCc3ccccc3C)c(C(=O)O)c2C)c(C)c1 | i | nt | i | ? | nt | nt
COc1cccc(S(=O)(=O)N2CCN(S(=O)(=O)c3ccc4c(c3)OCCO4)CC2)c1 | nt | nt | i | i | nt | nt
Nc1nc(-c2ccco2)nn1C(=O)c1ccccc1Cl | i | i | i | 1.84µM | i | i
COc1ccc(-c2cn3cc([N+](=O)[O-])ccc3n2)cc1OC | i | ? | i | 3.7µM | i | i
O=C(Nc1cc(Sc2ccccn2)cc([N+](=O)[O-])c1)c1cccc(F)c1 | i | i | i | 18µM | i | i
Cc1cccc(N2CCN(CCCNC(=O)c3nnc(Cc4c(F)cccc4Cl)o3)CC2C)c1 (configuration not stated) | i | nt | i | i | nt | nt
Oc1ccc(Br)cc1/C=N/Nc1nc(N2CCCCC2)nc(N2CCOCC2)n1 | i | i | ? | i | i | i
CCN1CCN(c2ccc(S(=O)(=O)N3CCCCC3)cc2NC(=O)/C=C/c2cc(OC)ccc2OC)CC1 | i | i | i | i | i | i
COc1cccc2c(=O)c(C(=O)NCCc3ccccc3)c[nH]c12 | i | 10µM | i | i | i | nt
C=C(C)c1cccc(C(C)(C)NC(=O)Nc2cc(C)ccn2)c1 | i | i | ? | 14.6µM | i | ?
CC(=O)c1ccc(NC(=O)N2CCc3ccccc3C2)cc1 | i | 11µM | i | i | i | i
COc1ccccc1NC(=O)c1ccc(NC(=O)c2cc3c(s2)CCC3)cc1 | i | i | i | 23µM | i | i
CN(C)S(=O)(=O)c1ccc(Cl)c(NC(=O)CSc2nc3c(cc2C#N)C(=O)CCC3)c1 | i | i | i | 15µM | i | i
CCOC(=O)CC1C(=O)NCCN1c1nc2ccc(C)cn2c(=O)c1/C=C1\SC(=S)N(CC(C)C)C1=O (configuration not stated) | i | i | ? | ? | i | i
Cc1cccc(OCCSc2nc3ccc(NC(=O)c4cccs4)cc3s2)c1 | i | i | i | 23.1µM | nt | nt
C=C(C)c1cccc(C(C)(C)NC(=O)Nc2ccc(C)cn2)c1 | i | i | i | ? | i | ?
COC(=O)c1c(-c2cccs2)csc1NC(=O)CN1CCOCC1 | i | i | i | 6.5µM | i | i
Cc1cc(C)c2c(=O)cc(CSCC(=O)Nc3ccccc3Cl)[nH]c2c1 | i | nt | i | nt | nt | nt
Cc1ccc(-c2nnc(Nc3ccc4c(c3)nc(C)n4C)c3ccccc23)cc1 | i | i | ? | 21µM | i | i
Brc1ccc(-c2noc(COc3ccc4c(c3)CCC4)n2)o1 | i | i | i | i | i | i
COc1ccc(Cl)cc1-n1cc(-c2ccccc2)nc1SCC(=O)Nc1ccc(C)cc1 | i | nt | i | nt | nt | nt
CCOC(=O)c1cc(-c2ccccc2)n(CC(=O)Nc2cc(Cl)c(OC)cc2OC)c1C | i | nt | i | nt | nt | nt
SMILES | Nrf2 activator | BRCA1 expr up | A549 tox | Nrf2 inh | IL-2 act | p53 reactivation
CCC(NC(=O)c1cc(COc2cncc(Cl)c2)on1)c1ccncc1 (configuration not stated) | i | i | i | ? | i | i
CCCCNC(=O)c1nn(-c2ccc(C)cc2)c(=O)n(C)c1=O | i | nt | i | nt | nt | nt
O=C(Nc1ccc(-c2cnco2)cc1)c1ccccc1 | i | 2.82µM | i | ? | i | i
O=C(CSc1nnc(-c2ccccc2)o1)c1nnc(-c2ccccc2)o1 | i | i | i | i | i | i
Cc1onc(-c2ccccc2Cl)c1C(=O)NCc1nc(-c2ccc(C(F)(F)F)cc2)no1 | i | i | i | 25.9µM | i | i
Clc1ccc(N2CCN(/N=C/c3cccnc3)CC2)cc1 | i | i | i | 8.2µM | i | i
C=C1C(=O)O[C@@H]2[C@H]1CC[C@H](C)[C@]1(O)CCC(=O)[C@@]21C | i | i | i | i | i | ?
O=C(/C=C/c1ccccc1)Nc1ccc(Br)cn1 | i | 1.4µM | i | i | i | i
